Laboratory results published in PubChem BioAssay AID504333 (National Center for Advancing Translational Sciences (NCATS), 2011).
About 16,000 (4.4%) of roughly 360,000 compounds were called active. Entries that show only a call come without a potency. About 9% were inconclusive and are not listed. This is one part of a sample in which actives are shown more often than they occur. Calls come from the whole dose curve; as a rule, active = well fitted inhibition curve with a large enough effect; inconclusive = small, poorly fitted or top-dose-only effect; inactive = no such curve, though single readings can be large or run the other way.

The molecules below were run against Bromodomain adjacent to zinc finger domain protein 2B (Homo sapiens) (UniProt Q9UIF8) (assay: qHTS Assay for Inhibitors of BAZ2B). Settings: AlphaScreen BAZ2B-H3K14Ac peptide displacement; series mostly up to 114 µM.
Chain of Bromodomain adjacent to zinc finger domain protein 2B (Homo sapiens) (Q9UIF8 whole entry, looked up, the tested form may be a part): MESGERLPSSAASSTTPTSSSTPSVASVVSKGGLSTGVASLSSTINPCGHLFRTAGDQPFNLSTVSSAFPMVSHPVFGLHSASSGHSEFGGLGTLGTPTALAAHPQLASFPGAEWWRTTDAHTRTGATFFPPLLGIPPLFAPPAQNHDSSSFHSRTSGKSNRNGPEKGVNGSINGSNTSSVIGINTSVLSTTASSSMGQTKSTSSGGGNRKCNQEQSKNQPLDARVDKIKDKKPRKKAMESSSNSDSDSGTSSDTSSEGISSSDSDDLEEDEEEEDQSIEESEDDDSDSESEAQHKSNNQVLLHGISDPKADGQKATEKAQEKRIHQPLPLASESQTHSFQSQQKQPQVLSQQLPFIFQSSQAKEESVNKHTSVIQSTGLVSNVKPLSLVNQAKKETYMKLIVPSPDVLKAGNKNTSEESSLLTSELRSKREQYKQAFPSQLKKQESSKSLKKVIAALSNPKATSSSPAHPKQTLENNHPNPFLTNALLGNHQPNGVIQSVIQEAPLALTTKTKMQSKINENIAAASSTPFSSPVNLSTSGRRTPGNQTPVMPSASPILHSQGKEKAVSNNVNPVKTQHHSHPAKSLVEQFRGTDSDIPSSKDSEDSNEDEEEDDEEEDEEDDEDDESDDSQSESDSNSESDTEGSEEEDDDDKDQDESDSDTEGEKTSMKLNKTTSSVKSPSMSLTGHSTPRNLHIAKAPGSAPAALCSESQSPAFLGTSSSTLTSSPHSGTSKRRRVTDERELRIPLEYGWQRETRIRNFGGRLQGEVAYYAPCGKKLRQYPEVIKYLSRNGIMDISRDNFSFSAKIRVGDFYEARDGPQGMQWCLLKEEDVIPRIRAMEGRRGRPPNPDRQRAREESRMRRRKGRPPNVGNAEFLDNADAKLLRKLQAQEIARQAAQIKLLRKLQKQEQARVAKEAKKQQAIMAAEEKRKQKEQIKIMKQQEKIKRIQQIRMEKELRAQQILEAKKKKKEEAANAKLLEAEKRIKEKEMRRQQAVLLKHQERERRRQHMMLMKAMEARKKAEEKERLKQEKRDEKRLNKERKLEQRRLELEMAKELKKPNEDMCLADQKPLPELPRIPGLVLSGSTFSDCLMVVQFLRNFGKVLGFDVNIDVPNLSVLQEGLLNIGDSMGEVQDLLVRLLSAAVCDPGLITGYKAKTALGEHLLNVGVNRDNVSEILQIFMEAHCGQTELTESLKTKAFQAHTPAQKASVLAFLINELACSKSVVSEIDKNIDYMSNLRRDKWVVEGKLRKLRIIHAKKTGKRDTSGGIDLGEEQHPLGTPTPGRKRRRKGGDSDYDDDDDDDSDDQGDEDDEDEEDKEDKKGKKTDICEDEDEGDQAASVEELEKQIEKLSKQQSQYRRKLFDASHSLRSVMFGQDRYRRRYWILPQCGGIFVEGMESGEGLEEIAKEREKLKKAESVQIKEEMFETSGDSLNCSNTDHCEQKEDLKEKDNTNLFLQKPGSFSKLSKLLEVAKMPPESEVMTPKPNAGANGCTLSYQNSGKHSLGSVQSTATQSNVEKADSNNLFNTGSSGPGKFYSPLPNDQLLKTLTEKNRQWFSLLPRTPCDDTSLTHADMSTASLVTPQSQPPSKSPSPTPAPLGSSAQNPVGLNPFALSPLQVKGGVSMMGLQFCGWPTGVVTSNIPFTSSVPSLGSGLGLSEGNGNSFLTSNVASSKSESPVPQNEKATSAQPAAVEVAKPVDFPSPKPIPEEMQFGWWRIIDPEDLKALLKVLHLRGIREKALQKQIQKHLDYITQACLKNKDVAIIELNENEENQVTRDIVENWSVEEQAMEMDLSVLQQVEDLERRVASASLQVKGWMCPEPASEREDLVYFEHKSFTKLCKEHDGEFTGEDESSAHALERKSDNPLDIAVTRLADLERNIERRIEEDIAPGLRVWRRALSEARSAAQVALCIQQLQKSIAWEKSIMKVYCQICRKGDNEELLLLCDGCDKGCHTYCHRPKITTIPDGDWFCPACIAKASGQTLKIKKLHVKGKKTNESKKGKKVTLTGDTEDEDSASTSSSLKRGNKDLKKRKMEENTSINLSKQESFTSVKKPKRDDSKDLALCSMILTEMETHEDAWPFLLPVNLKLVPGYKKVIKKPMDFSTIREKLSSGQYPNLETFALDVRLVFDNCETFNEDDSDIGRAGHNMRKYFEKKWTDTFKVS
How it was run: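 Multi-concentration screen (max 110 uM) measuring displacement of acetylated histone H3 peptide from BAZ2B by AlphaScreen, using 50 nM protein, 50 nM peptide and 10 ug/mL streptavidin donor plus Ni-chelate acceptor beads.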
Note: nearly all actives have a fitted effect of over 60% in size.
Potency is the fitted concentration of half-maximal effect.

Structure (SMILES) | Potency
Cc1cc(-c2ccc(C)c(S(=O)(=O)N3c4ccccc4CC3C)c2)on1 (configuration not stated) | inactive
CCC(Sc1nc2n[nH]c(C)c2c(=N)n1-c1ccccc1Cl)C(=O)N(CC)CC (configuration not stated) | inactive
CCOc1ccc(CNC(=O)Cn2cc3c(n2)-c2c(oc(C(=O)N4CCCC4)c2C)CC3)cc1 | inactive
O=C(Nc1ncc([N+](=O)[O-])s1)C1COc2ccccc2O1 (configuration not stated) | inactive
O=C(CNC(=O)c1cccnc1)N/N=C/c1cccnc1 | inactive
CCc1c(C)nc(N2CCN(Cc3ccccc3)CC2)[nH]c1=O | inactive
Cc1nnc(N/N=C/c2ccccn2)[nH]c1=O | 39.8 µM (active)
COc1ccccc1CNC(=O)c1ccc(CS(=O)c2ccccc2Cl)o1 (configuration not stated) | inactive
CCc1ccc(S(=O)(=O)Nc2cc3c(C(=O)OCc4ccccc4)c(C)oc3c3ccccc23)cc1 | inactive
CCOC(=O)C1CCCCN1Cc1ccc(OC)c(OC)c1OC (configuration not stated) | 31.6 µM (active)
Cn1c(=O)c2c(SCC(=O)N3CCc4ccccc43)nc(-c3ccc(Cl)cc3)nc2n(C)c1=O | inactive
CN(Cc1ccccc1)c1ncnc2onc(-c3ccc(F)cc3)c12 | inactive
Cc1ccc2c(Cl)c(C(=O)Nc3nn[nH]n3)sc2c1 | 50.1 µM (active)
O=C(NCCS(=O)(=O)N1CCN(c2ccc(F)cc2)CC1)c1ccccc1Br | inactive
COc1ccc(Cl)cc1S(=O)(=O)N1CCN(CC(=O)C(C)(C)C)CC1 | inactive
COc1ccc(NCCc2ccccn2)cc1 | 56.2 µM (active)
O=C(NCCCO)C(=O)Nc1c2c(nn1-c1ccccc1)CSC2 | inactive
Cc1ccc(Cl)cc1N1CCN(C(=O)c2cnc3c(-c4ccc(F)cc4)c(C)nn3c2C)CC1 | inactive
O=C(N/N=C/c1ccccc1O)C1CCCC1 | inactive
CC(=O)N1c2ccc(S(=O)(=O)N3CCCCCC3)cc2CC1C(=O)NCc1ccccc1C (configuration not stated) | inactive
CCOc1ccccc1/C=c1\sc2nc(-c3ccco3)nn2c1=O | 50.1 µM (active)

Structure (SMILES) | Potency
COc1ccc(N2C(=O)C(Cc3ccccc3)NC2=S)cc1 (configuration not stated) | inactive
O=C(CSc1nc(=O)n(Cc2cccnc2)c2c1CCC2)Nc1ccc(F)cc1F | inactive
Cc1noc(C)c1/C=N/Nc1ccc2ccccc2n1 | inactive
COc1ccccc1CN1CCC(CNC(=O)c2cnn(-c3ccccc3Cl)c2C2CCN(C(=O)OC(C)(C)C)CC2)CC1 | inactive
CC(=O)N1CCN(CC(=O)Nc2ccc(SC(F)F)cc2)CC1 | inactive
CCOCCCNCc1ccc(OCc2ccc(F)cc2)c(OC)c1 | inactive
O=C(Nc1ccc(Oc2ccccc2)cc1)C1CCN(S(=O)(=O)c2ccc(Cl)cc2)CC1 | inactive
COc1ccc(CCNC(=O)C(=O)NCC(c2ccco2)S(=O)(=O)c2cccs2)cc1OC (configuration not stated) | inactive
CC1CCC(NC(=O)CNC(=O)c2ccc3ccccc3c2)CC1 (configuration not stated) | inactive
Nc1ccc(S(=O)(=O)NC(=O)c2ccccc2)cc1 | inactive
CCOC(=O)c1ccccc1NC(=O)CSc1nc2ccccc2c(=O)[nH]1 | inactive
COCCNC(=O)c1ccc2c(c1)N=C(C)c1cc(C)ccc1S2 | inactive
COc1ccc(OCc2ccc(-c3nc(C#N)c(N4CCN(c5ccccc5)CC4)o3)o2)cc1 | inactive
Cc1c(C(=O)Nc2ccccn2)oc2ccc(Br)cc12 | inactive
Cc1ccc(C2c3[nH]c4ccccc4c3CCN2C(=O)c2cccc(C)c2)cc1 (configuration not stated) | inactive
Cc1ccc(S(=O)(=O)Oc2ccc(/C=N/NC(=O)c3ccncc3)cc2)cc1 | inactive
COc1ccc(C)cc1N(CC(=O)N1CCC(C)CC1)S(=O)(=O)c1ccc(C)cc1 | inactive
Oc1cccc(/C=N/Nc2ccc(Cl)nn2)c1O | 8.91 µM (active)
O=C1NN(c2ccccc2)C(=O)/C1=C/c1ccc(-c2cccc(C(=O)O)c2)o1 | 44.7 µM (active)
OCc1cnc(SCc2ccc(F)cc2)n1Cc1ccc(F)cc1 | inactive
O=C(CN1CCN(S(=O)(=O)c2ccc(F)cc2)CC1)Nc1ccccc1F | inactive

Structure (SMILES) | Potency
COc1ccc(C(F)(F)F)cc1NC(=O)c1sc2nc(-c3cccs3)ccc2c1N | inactive
O=C1N=C(N2CCCC2)S/C1=C\c1cccc(Br)c1 | inactive
O=C(c1cccs1)c1cn(CCOc2ccc(Cl)cc2)c2ccccc12 | inactive
COc1ccc(CNC(=O)C(C)n2nc(C)c3c(C)n(-c4ccccc4)nc3c2=O)c(OC)c1 (configuration not stated) | inactive
Cc1ccc(Nc2nnc(-c3ccc(C)c(S(=O)(=O)N4CCCCC4)c3)c3ccccc23)cc1 | inactive
COc1ccc(-c2noc(CSc3nc(C)cc(=O)[nH]3)n2)cc1OC | inactive
CSc1ccc(/C=N/NC(=O)c2cccc(Cl)c2)cc1 | inactive
COC(=O)c1sccc1S(=O)(=O)N(CC(=O)Nc1ccc(C)c(F)c1)c1ccc(C)c(C)c1 | inactive
Cc1ccccc1C(=O)Nc1ccc(N2CCCCCC2)cc1 | 31.6 µM (active)
COC(=O)c1ccc(NC(=O)c2cnn(-c3ccc(Cl)cc3)c2C2CCN(C(=O)OC(C)(C)C)CC2)cc1 | inactive
CCN(CC)CCC(c1ccc2c(c1)OCO2)c1c(OC)cc(OC)c2c(-c3ccccc3)cc(=O)oc12 (configuration not stated) | inactive
COC(=O)c1ccc(Cn2c(SCC(=O)N(C)c3ccccc3)nc3ccccc32)cc1 | inactive
COc1ccc(OCC(=O)Nc2ccc(N3CCC(C)CC3)cc2)cc1 | inactive
N#C/C(=C(\O)CCl)c1nnc2n1CCCCC2 | 79.4 µM (active)
CN1C2CCC1CC(NC(=O)c1ccc([N+](=O)[O-])cc1)C2 (configuration not stated) | inactive
C#CCOCCOCCOCCNc1nc(N2CCN(C(=O)CCCCCCCCCCNC(=O)Cn3cc(CCCCCN)nn3)CC2)nc(N2CCN(C(=O)CCCCCCCCCCNC(=O)[C@H](CO)n3cc(CCCSC)nn3)CC2)n1 | 50.1 µM (active)
COC(=O)c1ccc(-c2c(-c3ccccc3)ncc3cc(OC)c(OC)cc23)cc1 | 56.2 µM (active)
O=C(Nc1cccnc1)c1cc2cc(Br)ccc2oc1=O | 79.4 µM (active)
Cc1csc(SCC(=O)Nc2sccc2C#N)n1 | 56.2 µM (active)
CN(C)c1ccnc2sc3c(=O)n(Cc4ccccc4)cnc3c12 | inactive
